# Results published in PubChem BioAssay AID488896 (Broad Institute, 2010).
# Out of some 320,000 compounds screened, about 3,100 (0.97%) were called active. What follows is part of a selection rich in actives, with near analogues and random picks from the rest. Unmarked numbers belong to inactive results.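 The calls were made as follows: active = mean replicate inhibition of at least 70% and a set share of replicates each scoring 70 or more; inconclusive = meets just one of the two criteria; inactive = fails both criteria.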
# Target: Scavenger receptor class B member 1 (Mus musculus) (UniProt Q61009)
# Sequence (Q61009 whole entry, looked up): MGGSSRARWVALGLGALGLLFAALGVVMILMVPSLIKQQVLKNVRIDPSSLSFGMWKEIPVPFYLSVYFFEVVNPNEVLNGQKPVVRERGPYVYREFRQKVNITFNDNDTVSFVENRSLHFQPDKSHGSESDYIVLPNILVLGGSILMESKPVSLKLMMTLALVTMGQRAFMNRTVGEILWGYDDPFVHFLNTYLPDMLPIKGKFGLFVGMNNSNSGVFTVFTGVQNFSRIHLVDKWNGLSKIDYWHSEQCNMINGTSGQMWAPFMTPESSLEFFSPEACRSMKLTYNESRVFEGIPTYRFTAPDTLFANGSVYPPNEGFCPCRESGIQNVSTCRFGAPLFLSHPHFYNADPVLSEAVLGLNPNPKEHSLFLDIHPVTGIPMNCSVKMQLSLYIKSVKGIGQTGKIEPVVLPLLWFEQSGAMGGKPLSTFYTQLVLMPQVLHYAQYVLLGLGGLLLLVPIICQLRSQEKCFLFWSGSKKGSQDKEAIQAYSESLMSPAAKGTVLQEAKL
# Assay: inhibitors of SR-BI mediated HDL lipid uptake, primary screen, ldlA[mSR-BI] cells, fluorescence, single point (AID 488896);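 also: 0% = median of neutral control wells and 100% = median of positive control wells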
# Conditions: ldlA[mSR-BI] CHO cells, DiI-HDL uptake fluorescence, 3 h; at 12.5 µM; hits give high values
row,SMILES,inhibition
1,COc1cccc2oc(CCc3ccccc3)cc(=O)c12,-4.54%
2,Cc1nc(Cl)cc(N/N=C/c2ccccc2)n1,15.7%
3,O=C1c2ccccc2C(=O)C1C(=O)C1CC1,-19.4%
4,O=C1C2C3C=CC(C3)C2C(=O)N1c1ncc([N+](=O)[O-])s1 (stereo not drawn),-8.82%
5,Cc1cc(C)cc(OCC(=O)Nc2ccc(N3CCOCC3)cc2N2CCOCC2)c1,45%
6,COc1ccc(OC)c(-c2csc(NC(=O)C3=NNC(=O)CC3)n2)c1,74.1% (active)
7,CC(C)=C(NC(=O)c1ccccc1)C(=O)N/N=C(\C)c1ccccc1O,-7.68%
8,O=C(O)c1ccccc1C(=O)Nc1nc(-c2ccccc2)cs1,-7.75%
9,CC1(C)Cc2cccc(OCC(N)=O)c2O1,10.8%
10,CC(C)(C)C(=O)OCc1nc(-c2ccc(O)c(O)c2)cs1,-7.58%
11,NS(=O)(=O)c1ccc(CCNC(=O)c2ccc(Cl)c(S(=O)(=O)N3CCCCCC3)c2)cc1,32.8%
12,Cc1nc(N)nc(Cl)c1CCC1OCCO1,-19.5%
13,O=C(O)c1ccc(/C=N/NC(=O)c2ccc(Br)cc2)cc1,-48.4%
14,O=C(Cc1ccc(NC(=O)C2CCCN(C(=O)C3CCCCC3)C2)cc1)Nc1cccc(C(=O)N2CCCCC2)c1 (stereo not drawn),43.2%
15,O=C1CC(C(=O)O)NC(=S)N1 (stereo not drawn),-3.49%
16,O=C(NCc1ccccc1)c1cccc(NC(=O)C2CCCCC2)c1,0.488%
17,CCCCCC(=O)NC(=S)NNC(=O)c1ccc([N+](=O)[O-])cc1,11.5%
18,C=CCNC(=O)/C(=C\c1cccc([N+](=O)[O-])c1)NC(=O)c1ccccc1,-15%
19,CC1=NN(C(=O)c2ccc(Br)cc2)C(O)(c2ccccc2)C1 (stereo not drawn),88.2% (active)
20,Cc1ccc(SCc2c(C(=O)N/N=C/C3CC=CCC3)nnn2-c2nonc2N)cc1 (stereo not drawn),-16.5%
21,Nc1ccc2[nH]c(=S)sc2c1,5.71%
22,COc1cccc(/C=C2\Sc3ccc(C(=O)NCC4CCCO4)cc3N(C)C2=O)c1 (stereo not drawn),76.6% (active)
23,CC(=O)N1CCc2ccc(N)cc21,12.2%
24,CCOc1ccc(NC(=O)c2ccc(NC(=O)C3CCCO3)cc2)cc1 (stereo not drawn),24.7%

row,SMILES,inhibition
1,Nc1nc(-c2ccccc2)cc(-c2ccccc2)n1,9.59%
2,COCCNc1cc(-c2ccccc2)nc2cc(-c3cccc(F)c3)nn12,71.2% (active)
3,CCCCN1C(=O)/C(=C2/C=CC=CN2C)SC1=S,8.97%
4,COc1ccc(CNCCCn2cnc3c(OCc4ccccc4)ncnc32)cc1,-7.17%
5,CCC1([N+](=O)[O-])COC(c2ccc(C(C)C)cc2)OC1 (stereo not drawn),-13.9%
6,CN(C(=O)c1cccc(NC(=O)Cc2ccc(NC(=O)C3CCCN(C(=O)C4CC4)C3)cc2)c1)C1CC1 (stereo not drawn),70%
7,COc1ccc(Br)cc1C(=O)NC(=S)Nc1cc(-c2nc3ccccc3[nH]2)ccc1C,60.8%
8,O=C(NNC(=O)c1ccc2ccccc2c1)c1ccc(Cl)cc1,-17.1%
9,Cc1ccc(NC(=O)c2ccc(Cl)nc2)cc1S(=O)(=O)N1CCOCC1,74.1% (active)
10,O=[N+]([O-])c1cc(S(=O)(=O)Nc2cccc(Cl)c2)ccc1N=Nc1c(O)[nH]c2ccccc12,101% (active)
11,O=C(Cc1ccc([N+](=O)[O-])cc1)NCCc1ccc2c(c1)OCO2,30.8%
12,CN(C(=O)c1cccc(NC(=O)Cc2ccc(NC(=O)C3CCCN(C(=O)C4CCCC4)C3)cc2)c1)C1CCC1 (stereo not drawn),86.9% (active)
13,Brc1ccc(-c2csc(N/N=C/c3ccc4c(c3)OCO4)n2)cc1,79.4% (active)
14,COc1cccc(/C=N/Nc2ccc(S(=O)(=O)Nc3ccccc3C(=O)O)cc2[N+](=O)[O-])c1O,-4.5%
15,COc1cccc(/C=C2\SC(=N)N(c3ccc(F)cc3)C2=O)c1,80.3% (active)
16,CCCCC(=O)Nc1ccccc1N1CCN(c2ccc(F)cc2)CC1,34%
17,CCC(=O)Nc1sc(C(=O)Nc2ccccc2)c(C)c1C(=O)OC,68.4%
18,O=C(COc1ccc(/C=N/NC(=O)c2ccc(O)cc2)cc1)Nc1ccc([N+](=O)[O-])cc1,24.6%
19,CC1(C)Cc2cccc(OCC(=O)NCc3ccccc3)c2O1,3.02%
20,COc1cc(OC)c(C(=O)NNC(=O)c2ccc(NS(=O)(=O)c3cccs3)cc2)cc1OC,-10.6%
21,CC1=NN(C(=O)c2ccccc2Br)C(O)(c2cccnc2)C1 (stereo not drawn),-13.8%
22,COC(=O)Cc1c(-c2[nH]c3ccccc3c2CC(=O)OC)[nH]c2ccccc12,37.9%
23,CC(C)c1cc(N=O)cc(C(C)C)c1O,-19.1%
24,COc1ccc(NC(=S)NCC2CCN(c3ccc(OC)cc3)C2)cc1 (stereo not drawn),27.5%

row,SMILES,inhibition
1,COc1cccc(N(CC(=O)NC2CCCC2)C(=O)Cn2nnc(-c3ccc(C)cc3)n2)c1,73.6% (active)
2,CCOC(=O)CCC(NC(=O)c1ccc(CNc2nc3cc(C(F)(F)F)ccc3nc2C(=O)OCC)cc1)C(=O)OCC (stereo not drawn),43.7%
3,COc1ccc(-n2c(SCC(=O)NCc3cccs3)nnc2-c2ccoc2C)cc1,-3.66%
4,O=C(NCCCN1CCOCC1)c1ccc(N2CCCC2)c([N+](=O)[O-])c1,-14.3%
5,COc1ccc(Br)cc1/C=N/NC(=O)c1cccc(S(=O)(=O)N2CCOCC2)c1,81.8% (active)
6,O=[N+]([O-])c1ccc(C=NN=Cc2ccc([N+](=O)[O-])cc2)cc1,27%
7,COc1cc(/C=C/C2=CC(C)(C)NC(=S)N2)cc(OC)c1OC,26.3%
8,O=C(COC(=O)c1ccc(O)cc1O)NC(=O)c1ccccc1,-38.7%
9,CCOc1cc(NC(=O)c2ccco2)c(OCC)cc1NC(=O)COc1ccccc1,80.9% (active)
10,COc1cc2c(cc1OC)C1C(=O)c3cc(OS(C)(=O)=O)c(OC)cc3C1N(C)C2=O (stereo not drawn),-1%
11,CC(=O)c1ccc(N=C2SCCCN2C(=O)C2CCCCC2)cc1,78.7% (active)
12,CCOc1cc2ccccc2cc1C(=O)Nc1ccccn1,58.6%
13,CC(C)CC(=O)N1CCN(Cc2ccccc2Br)CC1,82.7% (active)
14,C#CCOCCOCCOCCNc1nc(N2CCN(C(=O)Cn3cc(CCO)nn3)CC2)nc(N2CCN(C(=O)Cn3cc(CCCN=C(N)N)nn3)CC2)n1,-17.5%
15,O=C(c1cccnc1)N(Cc1ccccc1)C(=O)c1cccnc1,-2.46%
16,CSCCC(NC(=O)COc1ccccc1)C(=O)OCc1ccc(Cl)cc1 (stereo not drawn),-22.7%
17,COc1cccc(CC(=O)Nc2ccc(-c3csc(C)n3)cc2)c1,22%
18,CC(=O)N1CCN(C(=O)Nc2cccc(C(F)(F)F)c2)CC1,-9.59%
19,OCCN1CCN(c2nnc(-c3ccccc3)c3ccccc23)CC1,3.57%
20,COc1ccc(C(=O)Nc2cccc(/C=C(/CCC(=O)O)c3nc4ccccc4s3)c2)cc1,36.4%
21,CCOc1ccc2nc(NC(=O)c3cc([N+](=O)[O-])ccc3N3CCOCC3)sc2c1,78.1% (active)
22,O=C(Nc1cccc(Br)c1)C1CC(=O)N(C2CCCC2)C1 (stereo not drawn),-9.43%
23,CN(CCc1ccccc1)C(=O)c1cccc(NC(=O)Cc2cccc(NC(=O)C3CCCN(C(=O)CCc4ccccc4)C3)c2)c1 (stereo not drawn),78.5% (active)
24,CCOC(=O)C1(O)CC(C)=NN1C(=O)c1cccc(Br)c1 (stereo not drawn),5.6%

row,SMILES,inhibition
1,Cc1ccc(C)c(NS(=O)(=O)c2ccc(OCC(=O)NCc3cccnc3)cc2)c1,-23.5%
2,C(=N\Nc1ccc2ccccc2n1)/c1ccc2c(c1)OCO2,7.43%
3,CCOc1cc(/C=N/NC(=O)c2cccc(S(=O)(=O)N3CCOCC3)c2)ccc1OCC(=O)N(C)C,23.7%
4,CNc1nc(-c2ccccc2)cc(-c2ccccc2)n1,21.8%
5,CCC(C)C1(C2CCCC2)NC(=O)NC1=O (stereo not drawn),-1.25%
6,CCOc1ccc(/C=C(/C#N)c2nnc(N3CCOCC3)n2-c2ccccc2)cc1OC,-9.11%
7,Cc1ccc(S(=O)(=O)n2oc(=O)c(C3CCCCC3)c2N)cc1,-8.19%
8,Cc1cccc(NC(=O)c2sc(-c3ccccc3)nc2-c2ccc([N+](=O)[O-])cc2)c1,77.7% (active)
9,Nc1ncnc2c1cnn2C1CC(O)C(CO)O1 (stereo not drawn),-3.29%
10,O=c1ccn([C@@H]2O[C@H](CNS(=O)(=O)c3cc4ccccc4s3)[C@@H](O)[C@H]2O)c(=O)[nH]1,-11%
11,CCOc1ccc(-c2nnn(CC(=O)N3CCN(c4ccc(F)cc4)CC3)n2)cc1OCC,48.2%
12,C/C(=N/NC(=O)c1ccc(NC(=O)c2ccc(F)cc2)cc1)c1ccccc1,88.8% (active)
13,COc1cc(/C=N/NC(=O)c2ccoc2C)ccc1OCCN1CCCCC1,3.01%
14,C[C@]12CCC(=O)C=C1C=CC1C2CC[C@@]2(C)C1CC[C@@]21CCC(=O)O1 (stereo partly drawn),-3.73%
15,CCN1C[C@@H]2[C@@H]3C(=O)N(Cc4ccccc4)C(=O)[C@@H]3[C@](C)(C1=O)N2C(=O)c1ccc(C(C)(C)C)cc1,-30.1%
16,CCCCCCCCNS(=O)(=O)CCNC1CCCCC1,-5.35%
17,O=C1Nc2ccc(Br)cc2/C1=N/N=C/C1=C(N2CCOCC2)C(=C\c2ccccc2)/CC1,147% (active)
18,CCN1C[C@@H]2[C@@H]3C(=O)N(C)C(=O)[C@@H]3[C@](C)(C1=O)N2C(=O)c1ccccc1,27.8%
19,COc1cc(C2c3cc4c(cc3C(O)C3COC(=O)C23)OCO4)cc(OC)c1OC (stereo not drawn),-0.16%
20,COCCNC(=S)N/N=C/c1c(C)[nH]c2ccccc12,2.4%
21,NC1=NOC(=O)C1C1CCCCC1 (stereo not drawn),-14.7%
